Rows were chosen to be rich in hits. Some 1.9% of all compounds tested hit in one or more screens of this group.
Ba/F3 V617F tox: reduced viability of JAK2V617F-dependent Ba/F3 cells, primary screen, JAK2V617F inhibitor project, cell-based, Ba/F3 EpoR-JAK2V617F, luminescence. ATP luminescence. inhibition, % at 5.6 µM. 220,000 compounds, 1.1% hits. AID 1446, 2008;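 active = inhibition above the campaign mean plus 3 SD over all tested compounds, cut at about 24% in these data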;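 note: cytokine-independent growth of Ba/F3 cells driven by EpoR plus mutant JAK2; 0% = DMSO-treated cells and 100% = JAK inhibitor I control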
APP transl inh: inhibitors of APP translation via 5'UTR reporter, primary screen, APP 5'UTR luciferase, SH-SY5Y cells; inhibition, % at 2 µM; 190,000 compounds, 0.82% hits; SH-SY5Y APP 5'UTR-luciferase reporter, luminescence;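 active = inhibition above a set limit, derived from the sample mean plus 3 SD, cut at about 45% in these data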
BaF3 parental: parental Ba/F3 cell viability inhibition, counter-screen for JAK2V617F inhibitor project, murine pro-B, CellTiter-Glo luminescence; CellTiter-Glo ATP luminescence; inhibition, % at 5.6 µM; 220,000 compounds, 1.1% hits; AID 1486, 2009;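 active = inhibition above a per-campaign cutoff, the mean inhibition of all tested compounds plus 3 SD, cut at about 27% in these data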;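 note: 0% = DMSO wells and 100% = JAK Inhibitor I control wells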
KLF5 inh: KLF5 expression inhibitors, primary screen, DLD-1 cells, luminescence; DLD-1 KLF5 promoter-luciferase reporter; inhibition, % at 5 µM; 290,000 compounds, 0.23% hits;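 active = inhibition above a per-plate limit of that plate's mean compound inhibition plus 3 SD, cut at about 60% in these data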;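 note: 0% = DMSO wells and 100% = LY294002 at 200 µM; higher means less KLF5 promoter-driven luciferase light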
IEC-6 cytotox: cytotoxicity in IEC-6 intestinal epithelial cells, primary screen, cytotoxicity control for KLF5 inhibitor project, cell-based, luminescence; inhibition, % at 5 µM; IEC-6 cytotoxicity, luminescence viability; AID 1825, 2009; 290,000 compounds, 0.78% hits;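 note: 0% = plate median of test compound wells and 100% = cytotoxic reference compound wells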
IEC-6 cytotox cf: cytotoxic compounds in IEC-6 epithelial cells, confirmation, cytotoxicity control, cell-based, luminescence | inhibition, % at 5 µM | AID 1907, 2009 | shares compounds with IEC-6 cytotox | IEC-6 rat intestinal epithelial viability | 1,900 compounds, 63% hits;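 note: 0% = vehicle and 100% = reference cytotoxic drug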
The depositor's hits bear a star; · = not tested or not shown. Cut-off read from the data, not from the text of the source, unless noted: active = inhibition above about 22%; inactive = the rest.

SMILES	Ba/F3 V617F tox	APP transl inh	BaF3 parental	KLF5 inh	IEC-6 cytotox	IEC-6 cytotox cf
S=c1[nH]cc(-c2ccccc2)n1-c1ccccc1Cl	-3	-4	4	-49	5	·
O=C1C=CC(=O)N1c1ccc(O)cc1	2	·	-3	1	-4	·
Oc1ccc(CCNc2ncnc3ccc(Cl)cc23)cc1	·	·	·	42	23*	10
Cc1cc(C)n(-c2nc3ccccc3c(=O)n2OCC(=O)OCc2ccccc2)n1	-1	51*	4	8	58*	30*
O=C1NC(c2ccccc2)CCO1 (centres undefined)	·	·	·	-14	1	·
CCOc1cccc(C(=O)NC(=S)Nc2cccnc2)c1	0	-9	6	-26	-1	·
Cn1cccc1/C=C1\SC(=Nc2ccccc2)NC1=O	76*	·	72*	39	68*	57*
CN1c2cccc3cccc(c23)N(C)C1c1cccs1	0	0	9	-41	24*	3
CCOC(=O)c1cccc(NC(=O)COC)c1	-4	-2	1	3	3	·
Cc1cccc(C)c1OCC(O)CNC(C)c1ccccc1 (centres undefined)	·	·	·	16	39*	18
CCCOc1c(OC)cccc1C1CC(=O)Nc2cc3c(cc21)OCO3 (centres undefined)	0	9	1	-4	0	·
CC(NCC(O)COCCC12CC3CC(CC(C3)C1)C2)c1ccccc1 (centres undefined)	0	-1	10	14	2	·
CCc1ccc(C(=O)C(C)OC(=O)Cc2n[nH]c(=O)c3ccccc23)cc1 (centres undefined)	·	·	·	16	25*	9
CCOc1ccc(Br)cc1S(=O)(=O)N1CC(C)OC(C)C1 (centres undefined)	-4	-16	3	-9	4	·
O=C1c2ccncc2C(=O)N1Cc1cccc(Cl)c1	0	-10	0	-26	-1	·
O=C(c1ccc(CS(=O)(=O)c2cccc(C(F)(F)F)c2)o1)N1CCN(c2ccccn2)CC1	0	-1	2	5	2	·
Cc1cccc(NNC(=O)C(=O)NNc2cccc(C)c2)c1	-1	·	-1	34	34*	-14
COc1cc2c(cc1OC)C(C)N(C(=O)CCNC(=O)c1ccccc1)CC2 (centres undefined)	·	·	·	-19	-2	·
CCC(=O)Nc1ccc(C(=O)c2ccccc2)cc1	3	-10	5	-26	-1	·
COc1cc(OC)cc(C(=O)Oc2c(CN3CCOCC3)cc(Cl)c3cccnc23)c1	-2	·	-5	23	80*	-7
CCOC(=O)c1[nH]c(C)c(C(=O)Nc2ccc(C)cc2C)c1C	59*	70*	52*	38	51*	48*
Cc1[nH]c2ccccc2c1/C=N/Nc1nncn1N	7	-134	4	-27	102*	-14
CCCCNc1ncnc2c1cnn2-c1ccccc1	64*	-102	66*	-42	38*	29*
N#Cc1sc2nc(N3CCCCC3)c3c(c2c1N)CCCC3	-1	9	5	2	-2	·
O=C(N/N=C/c1ccc[nH]1)c1cc(-c2cccs2)nc2ccccc12	0	-1	0	11	3	·
SMILES	Ba/F3 V617F tox	APP transl inh	BaF3 parental	KLF5 inh	IEC-6 cytotox	IEC-6 cytotox cf
FC(F)(F)c1ccccc1NC(=S)N1CCCC1	2	·	-4	3	2	·
Cc1cccc(C(=O)Nc2cccc3cccnc23)c1	·	·	·	-94	8	·
CCOC(=O)c1c(C)[nH]c(C(=O)OCC(=O)Nc2cc(C)ccc2OC)c1C	-5	-14	0	-4	1	·
CC(=O)Nc1ccccc1NC(=O)C/C(C)=N/NC(=O)Cc1cccc2ccccc12	·	·	·	-26	1	·
Cc1ccc(SCC(=O)N=C2NC(=O)CS2)cc1	3	20	7	-1	5	·
Cc1oc(-c2ccccc2F)nc1CN1CCC(C(=O)NCCC2=CCCCC2)CC1	5	-2	7	-17	-5	·
CC(=O)N1CCc2c(sc3c2c(=O)n(-c2ccccc2)c(=O)n3CC(=O)NCC2CCCO2)C1 (centres undefined)	·	·	·	-34	-6	·
COc1cccc(-c2cc(=O)c3cc(NC(=O)c4ccc(N(C)C)cc4)ccc3[nH]2)c1	91*	92*	97*	35	71*	71*
CC(NC(=O)/C(C#N)=C/c1ccc([N+](=O)[O-])o1)c1ccccc1 (centres undefined)	·	·	·	3	48*	16
COc1ccc(NC(=O)c2oc3ccccc3c2NC(=O)c2ccco2)c(OC)c1	1	-8	3	1	4	·
CCOC(=O)Nc1ccc2nc(N3CCCCCC3)sc2c1	78*	·	67*	-24	67*	60*
O=S(=O)(Nc1cccc(-c2ccc(N3CCCCCC3)nn2)c1)c1ccc(C(F)(F)F)cc1	·	·	·	-32	4	·
COc1cc(CC(=O)Nc2ccc(S(=O)(=O)NC3=NCCCCC3)cc2)cc(OC)c1OC	-1	-7	1	-10	-4	·
Cc1c(C(=O)O)[nH]c2c1C(=O)CC(c1ccccc1)C2 (centres undefined)	-2	-10	2	-1	3	·
COc1cccc(OCc2cc(C(=O)N3CCN(c4ccccc4O)CC3)no2)c1	·	·	·	-145	5	·
Cn1nccc1NC(=O)Nc1cccc([N+](=O)[O-])c1	-4	·	1	3	2	·
CCOc1cc(CNc2ccc3c(c2)OCCO3)cc(Br)c1OCC	74*	95*	74*	7	83*	53*
O=C(c1c[nH]c2ccccc12)C(Cl)c1ccccc1 (centres undefined)	·	·	·	18	33*	13
CCOc1ccc2[nH]c(C(=O)N/N=C/c3ccccc3OC)cc2c1	·	·	·	60	48*	14
Cc1nn(Cc2ccc([N+](=O)[O-])cc2)c(=O)n1-c1ccc(Cl)cc1	0	-6	6	-19	-1	·
COc1ccc(NC2=C(C(C)=O)C(c3ccccc3)C(C(C)=O)C(C)(O)C2)cc1 (centres undefined)	-4	·	-1	-31	-4	·
CC(C)n1cc(/C=N/Nc2ccc(C(=O)O)cc2)c2ccccc21	·	·	·	45	35*	55*
O=C(CC1(O)C(=O)N(C/C=C/c2ccccc2)c2ccccc21)c1ccccn1 (centres undefined)	92*	57*	93*	-8	89*	32*
Cc1ccc2c(CN3CCC(C)CC3)cc(=O)oc2c1C	·	·	·	-83	10	·
Cn1cccc1/C=C1\SC(=Nc2ccc(O)cc2)NC1=O	89*	·	87*	46	90*	66*

Source: PubChem
